Assay outcomes deposited in PubChem BioAssay by several laboratories.
AMPAR-TARP mod – GluA2-stargazin AMPA receptor complex modulation. HEK293 GluA2+stargazin, membrane potential dye (FDSS), glutamate EC50; hits were called plate by plate, in both directions. calls only at 30 µM. actives 3.5% (n = 40,000);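 active = any of four per-well response measures lying three or more SD from its plate-wide compound average, in either direction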
GIRK2 act – Activates human GIRK2-containing potassium channels | HEK293 GIRK2/NPY4 cells, thallium flux fluorescence | 34,000 tested, under 10 active | activation (% efficacy), % for hits at 75 µM | P48051;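 active = primary screen hit, no activity in plain HEK293 cells, and in GIRK2-only cells above 5% efficacy rising with concentration; inactive = the rest, including fluorescent compounds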;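 note: efficacy is normalized control-subtracted fluorescence 15 s after thallium addition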
Target sequence (P48051 whole entry, looked up): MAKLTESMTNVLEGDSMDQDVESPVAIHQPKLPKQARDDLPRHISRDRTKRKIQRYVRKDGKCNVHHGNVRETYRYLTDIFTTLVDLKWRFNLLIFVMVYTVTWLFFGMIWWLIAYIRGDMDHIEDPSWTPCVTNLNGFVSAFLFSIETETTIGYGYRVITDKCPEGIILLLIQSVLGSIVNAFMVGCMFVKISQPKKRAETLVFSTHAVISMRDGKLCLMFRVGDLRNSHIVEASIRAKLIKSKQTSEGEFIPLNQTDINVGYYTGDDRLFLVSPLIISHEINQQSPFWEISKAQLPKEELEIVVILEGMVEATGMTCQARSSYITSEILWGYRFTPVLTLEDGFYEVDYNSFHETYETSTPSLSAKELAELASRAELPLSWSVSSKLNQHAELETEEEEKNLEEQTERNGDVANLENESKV
The depositor's hits bear a star; i = inactive; nt = no result shown; + = active, no number. Shown is part of a subset that was picked to be rich in hits.

SMILES	AMPAR-TARP mod	GIRK2 act
Cc1cc(-c2nnc(NC(=O)C3Oc4ccccc4OC3C)o2)n(C)n1 (stereo unspecified)	i	i
COc1ccc(-c2nnc(NC(=O)C3CC3)o2)c(OC)c1	+	nt
Cn1cccc1C(CNC(=O)C(=O)NCc1cccs1)N1CCCCCC1 (stereo unspecified)	i	i
O=S(=O)(NCCCN1CCOC(c2ccccc2)C1)c1ccccc1Cl (stereo unspecified)	nt	i
COc1cc(/C=C/C(=O)N2CCCCCC2)ccc1OCc1ccccc1	i	i
COc1ccc2c(c1)O/C(=C\c1cccc([N+](=O)[O-])c1)C2=O	i	nt
Cn1c(=O)c2c(nc(CN3CCN(c4ccc(F)cc4)CC3)n2CC(=O)C(C)(C)C)n(C)c1=O	i	i
CN(C1CC1)S(=O)(=O)c1ccc(C(=O)Nc2ccc3c(c2)OCO3)cc1	+	i
CSc1ccccc1C(=O)N1CCC(c2cccs2)CC1	+	i
CC(=O)Nc1c(C(=O)Nc2ccc(C)c(Cl)c2)nnn1-c1ccc(C)cc1	i	nt
COCC(=O)N1CCCc2ccc(NC(=O)CCSc3ccccc3)cc21	+	i
NS(=O)(=O)c1ccc(CCNC(=O)c2nn(-c3ccc(F)cc3)cc2OCc2ccccc2)cc1	i	i
O=C(CN1CCN(C2c3ccccc3-c3ccccc32)CC1)Nc1cccc(F)c1	i	nt
COc1ccc(S(=O)(=O)Nc2ccccc2C(=O)Nc2ccc([N+](=O)[O-])cc2OC)cc1	+	i
O=C1/C(=C/c2ccccc2F)Oc2cc(O)ccc21	i	nt
Fc1cccc(Cl)c1Cn1c(CN2CCCC2)nc2ccccc21	+	i
O=C(Cn1cnc2c(sc3cccc(Cl)c32)c1=O)Nc1ccccc1C(F)(F)F	nt	i
O=C(c1ccc(Br)o1)N(C(=O)N1CCCCC1)c1cccc(Cl)c1	i	i
CC(C)NC(=O)c1ccc(Cn2c(SCC#N)nc3ccccc3c2=O)cc1	i	i
COc1ccc(-n2nnc3c(N4CCN(C(=O)c5ccccc5Cl)CC4)ncnc32)cc1	i	nt
COc1ccc(S(=O)(=O)Nc2ccc3c(c2)N(S(C)(=O)=O)CCC3)cc1F	i	nt
COc1ccccc1/C=C(\C#N)C(N)=C(C#N)C#N	+	i
CC(CCc1ccccc1)NC(=O)Cc1csc(Nc2ccccc2)n1 (stereo unspecified)	+	i
Cc1ccccc1NC(=O)Nc1cccc(N2CCCCC2=O)c1	i	i
O=C(Nc1ccc2nccnc2c1)c1ccc2c(c1)OCCO2	+	i
SMILES	AMPAR-TARP mod	GIRK2 act
COCCCn1c(N)c(S(=O)(=O)c2ccc(OC)cc2)c2nc3ccccc3nc21	i	i
CN(Cc1ccccc1)S(=O)(=O)c1ccc(-c2nc(C#N)c(N3CCCCCC3)o2)cc1	i	i
Cc1nc(Sc2nc(C)nc3sc4c(c23)CCC4)c2c3c(sc2n1)CCC3	i	nt
COc1ccc(C(CNC(=O)c2cccc([N+](=O)[O-])c2C)N2CCOCC2)cc1 (stereo unspecified)	+	nt
Cc1ccc([N+](=O)[O-])cc1NC(=O)C(=O)NCCCn1ccnc1	i	nt
CC(=O)Nc1ccc(NC(=O)c2ccc(-n3cnnn3)cc2)cc1	i	i
Cc1ccnc(NC(=O)c2cccc(S(=O)(=O)N3CCCCCC3)c2)c1	i	nt
COC(=O)c1ccc(NC(=O)Cn2cc(-c3ccccc3C)c(N3CCOCC3)n2)cc1	nt	i
CC(C)Sc1ccc(CC(=O)N2CCC(c3nnc(C(C)C)o3)CC2)cc1	+	i
COCCNC(=O)Cn1nc2c(c1NC(=O)C1(c3ccc(Cl)cc3)CCCC1)CSC2	+	i
CS(=O)(=O)N1CCC(CNC(=O)C2CCCCC2)CC1	+	i
Cc1ccnc(SCCn2c(N3CCOCC3)nc3c2c(=O)n(C)c(=O)n3C)n1	+	nt
O=C(C1CCCC1)N1CCN(c2ccc(-c3ccc(Cl)cc3)nn2)CC1	+	i
COC(=O)c1ccccc1C(=O)N1CCN(c2ncnc3c2nnn3-c2ccc(C)cc2)CC1	i	nt
CC(=O)Nc1ccc(S(=O)(=O)NCCCN2CCN(c3ccccc3)CC2)cc1	i	nt
O=C(/C=C/c1ccc([N+](=O)[O-])cc1)N(CCN1CCOCC1)c1nc2ccccc2s1	i	nt
O=C(Nc1ccc(F)c(Cl)c1)c1cc(C2CC2)n(C2CCS(=O)(=O)C2)n1 (stereo unspecified)	+	i
CCOc1cccc2sc(NC(=O)c3ccnn3C)nc12	i	nt
CCNC(=O)C1Cc2ccccc2N1C(=O)Cc1cccc2ccccc12 (stereo unspecified)	i	i
